# Assay outcomes: PubChem, National Center for Advancing Translational Sciences (NCATS)
# G9a inh = blocks human histone lysine methyltransferase G9a; Q96KQ7; Potency, µM (highest dose often 102 µM), inactives show at the top dose activity, negative = inhibition, most hits filed as inhibitors; G9a H3K9 monomethylation, AlphaScreen, 2 h; AID 504332; 350,000 tested, 8.8% active; further: on the % scale 0 is the no-effect control and ±100 the full control effect; nearly all actives have a fitted effect of over 75% in size
# Target sequence (Q96KQ7 913-1193 limits assumed): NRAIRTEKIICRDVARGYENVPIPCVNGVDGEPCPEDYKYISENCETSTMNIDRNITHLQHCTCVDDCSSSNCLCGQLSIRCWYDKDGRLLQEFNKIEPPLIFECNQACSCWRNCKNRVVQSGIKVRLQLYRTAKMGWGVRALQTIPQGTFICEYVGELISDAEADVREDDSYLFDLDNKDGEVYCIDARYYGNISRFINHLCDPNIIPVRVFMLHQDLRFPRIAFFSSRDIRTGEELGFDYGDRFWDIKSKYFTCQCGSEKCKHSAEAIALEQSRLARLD
#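 Compounds were preincubated with 20 nM G9a for 15 min, after which biotinylated H3K9 peptide (500 nM) and SAM (20 uM) started a 2 h room-temperature reaction. Monomethylated product was quantified by antibody-based AlphaScreen chemiluminescence.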
# JMJD2A Tudor = blocks the human JMJD2A Tudor domain | 390,000 tested, 4.4% active | AlphaScreen JMJD2A-Tudor / H3K4me3 peptide binding | Potency, µM (top dose mostly 114 µM), for the others: top-dose activity change, negative = inhibition, most hits filed as inhibitors | AID 504339 | O75164; further: on the % scale 0 is the no-effect control and ±100 the full control effect; nearly all actives have a fitted effect of over 50% in size
# HP1b binding inh = HP1-beta chromodomain-methylated histone interaction inhibition. Potency, µM (highest dose often 114 µM), without a hit: top-dose activity change, negative = inhibition, actives largely listed as inhibitors. P83916. AID 540317. AlphaScreen HP1-beta / biotin-H3K9me3 peptide binding. 390,000 tested, 0.56% active; further: nearly all actives have a fitted effect of over 70% in size
# Target sequence (P83916 whole entry, looked up): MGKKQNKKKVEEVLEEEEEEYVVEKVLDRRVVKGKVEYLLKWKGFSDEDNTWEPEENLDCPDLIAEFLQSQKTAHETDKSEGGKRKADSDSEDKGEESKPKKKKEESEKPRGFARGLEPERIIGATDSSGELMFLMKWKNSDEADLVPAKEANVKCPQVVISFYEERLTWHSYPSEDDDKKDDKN
#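 HP1-beta protein (50 nM final) preincubated 30 min at room temperature with biotinylated H3(1-18)K9me3 peptide (50 nM) in PBS pH 7.4, 0.01% Tween-20, then compound added for 30 min. AlphaScreen streptavidin donor/nickel chelate acceptor beads (10 ug/mL final), 30 min dark, luminescence read.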
# L3MBTL1 inh = L3MBTL1 (human) inhibition. 230,000 tested, 0.66% active. AID 485360. AlphaScreen L3MBTL1–H3K9me1 peptide binding. Potency, µM (top dose mostly 57.1 µM), for inactives: at the top dose activity, negative = inhibition, most hits filed as inhibitors; further: on the % scale 0 is the no-effect control and ±100 the full control effect; nearly all actives have a fitted effect of over 60% in size
#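 First, the protein-peptide complex forms for 30 min at room temperature (L3MBTL1 50 nM, biotinylated H3K9me1 peptide 75 nM). Next, compounds are pin-transferred and incubated 30 min. Finally, AlphaScreen beads are added and read after 30 min.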
# BAZ2B inh = blocks human BAZ2B | Potency, µM (doses to about 114 µM), without a hit: at the highest dose activity change, negative = inhibition, most hits filed as inhibitors | 360,000 tested, 4.4% active | Q9UIF8 | AlphaScreen BAZ2B-H3K14Ac peptide displacement; further: on the % scale 0 is the no-effect control and ±100 the full control effect; nearly all actives have a fitted effect of over 60% in size
#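 BAZ2B (50 nM) with biotin-H3(5-23)K14Ac peptide (50 nM) in PBS pH 7.4, 0.01% Tween-20, preformed 30 min, then compound 30 min at room temperature; top concentration 110uM. AlphaScreen streptavidin donor/nickel chelate acceptor beads (10 ug/mL final), 20 min dark, signal read.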
# Starred values were filed as active, the others as inactive; ? = inconclusive; / = no result given; ! = not active in a repeat; [ ] = dose if it differs, or a comment. Sampled rows, rich in hits. Any-hit rate of the full collection: about 11%. The call rests on the fitted dose curve; in most records, active means well fitted inhibition curve with a large enough effect; inconclusive means small, poorly fitted or top-dose-only effect; inactive means no such curve, though single readings can be large or run the other way. Potency means the concentration at half of the fitted maximal effect.
SMILES,G9a inh,JMJD2A Tudor,HP1b binding inh,L3MBTL1 inh,BAZ2B inh
COc1ccccc1CNC(=O)C(CC(C)C)NC(=O)C1CCC(C)CC1 (centres undefined),0.3%,-5.7%,46.2%,/,?
CCCN1CCN(CCNC(=O)Nc2ccc(OC)cc2OC)CC1,-3.9%[59 µM],-11.0%,23.2%,/,-11.6%
COc1ccc(NC(=O)C2CCN(S(=O)(=O)c3cccc4nonc34)CC2)cc1,44.7µM*,5.6%,26.5%,/,1.8%
O=C1CCN(S(=O)(=O)c2ccccc2)N1,11.2µM*,-6.2%,13.2%,2.4%,-1.9%
Cc1ccc2nc(-c3ccccc3)cc(C(=O)N3CCN(c4ccccc4O)CC3)c2c1,50.1µM*,?,-17.5%,-10.1%,-31.7%
Cc1ccc(C(=O)N2NC(c3ccc(F)cc3)C3C(=O)N(c4ccc(C)c(C)c4)C(=O)C32)cc1 (centres undefined),56.2µM*,-18.6%,42.9%,?,-9.1%
COc1ccc(C(=O)C(C)OC(=O)CCN2C(=O)C3CC=CCC3C2=O)cc1 (centres undefined),7.94µM*,-4.7%,24.5%,34.7%,17.5%
COC(=O)c1cccc(Cn2nc(C)c([N+](=O)[O-])c2C)c1,5.3%[59 µM],50.1µM*,9.1%,/,-14.6%
CCOC(=O)c1cccc(NC(=O)CCc2c(C)nn(-c3ccc(N4CCOCC4)nn3)c2C)c1,29.6%[59 µM],-21.3%,16.1%,/,-20.9%
COc1ccc(CCN2CCCC(CN(C)Cc3cc(Cl)c(O)c(OC)c3)C2)cc1 (centres undefined),70.8µM*,-18.3%,46.6%,-1.3%,-30.5%
Cc1ccc(C(C)C)c(OCCNS(C)(=O)=O)c1,14.9%[59 µM],-7.8%,24.5%,/,1.6%
CN(Cc1ccccc1)c1ncnc2c1nnn2C,9.5%[59 µM],0.3%,14.5%,/,-1.4%
CCOc1ccc(N2C(=O)C3C(c4ccccc4F)NN(C(=O)c4ccc(C)cc4)C3C2=O)cc1 (centres undefined),50.1µM*,-19.7%,24.1%,-15.0%,-8.7%
Cc1ccn2c(Nc3ccccc3C)c(-c3ccccn3)nc2c1,?,44.7µM*!,?,/,22.4µM*
COc1ccccc1N1CCN(/N=C/C=C/c2ccccc2[N+](=O)[O-])CC1,11.2µM*,20µM*,?,?,11.2µM*
CCn1c(=O)cc(C(=O)OC)sc1=Nc1ccc(F)c(F)c1,?,?,1.5%,/,-37.5%
Cc1ccc(-n2c3nc(=O)[nH]c(=O)c-3cc3c(C)nn(-c4ccccc4)c32)cc1Cl,27.8%[59 µM],3.3%,51.0%,/,/
OC[C@H](S)CS,1µM*,/,/,/,/
COc1ccc(-c2csc(Nc3cccc(C)n3)n2)cc1C,50.1µM*,-24.4%,-27.6%,/,-34.1%
COc1cc(C(CCN2CCCCC2)c2c(OC)cc(OC)c3c2OC(=O)CC3c2ccc(N(C)C)cc2)cc(OC)c1OC (centres undefined),/,39.8µM*,?,/,/
OCCNc1nc(Nc2ccc(Cl)cc2)nc(N2CCCC2)n1,/,-14.8%,28.5%,/,/
CCc1cc(C(=O)N(CCCOC)c2c(N)n(Cc3ccccc3)c(=O)[nH]c2=O)sc1C,12.6µM*,-2.4%,38.2%,2.6%,6.6%
C/C=C/C(=O)[C@@H](C)[C@@H](/C=C/C[Si](C)(C)C)C(C)C,/,-4.8%,14.4%,/,/
C/C(=N\NC(=O)c1ccc(NS(=O)(=O)c2cccs2)cc1)c1ccc(O)cc1O,/,-15.5%,36.4%,-17.1%,10µM*
COCC(C)NC(=O)CSc1nc2ccccc2n1CCc1ccccc1 (centres undefined),70.8µM*,-2.6%,28.2%,31.3%,35.5%
SMILES,G9a inh,JMJD2A Tudor,HP1b binding inh,L3MBTL1 inh,BAZ2B inh
O=C(Cc1ccccc1)NCC(=O)Nc1ccc(OC(F)(F)F)cc1,5.3%,-7.9%,28.0%,/,-12.2%
CCOC(=O)C1CCN(C(=O)CC(NS(=O)(=O)c2ccc(OC)cc2)C(C)C)CC1 (centres undefined),-22.1%[59 µM],15.8µM*,-8.2%,5.0%,13.5%
O=S(=O)(Nc1ccc(-c2ccc(N3CCCC3)nn2)cc1)c1ccccc1Cl,3.6%[59 µM],-18.8%,-0.9%[57 µM],/,0.4%
CCc1cc2c(CN3CCN(Cc4ccccc4)CC3)cc(=O)oc2cc1O,44.7µM*,?,40.6%,/,?
CN1/C(=C\C=C2/SC(=S)N(CC(=O)O)C2=O)C(C)(C)c2ccccc21,17.8µM*,?,35.5µM*,-24.1%,28.2µM*
CCCC(=O)Nc1cc(C)c(NC(=O)c2ccco2)cn1,/,-15.9%,-0.2%,-3.9%,-3.5%
C=C(C)C(=O)Nc1cccc(C2=NOC3(C2)C[C@H](C(N)=O)N(C(=O)c2ccccc2)C3)c1 (some centres undefined),?,22.4µM*,?,/,44.7µM*
CCc1ccccc1NC(=O)c1ccc2c(c1)CCCN2S(C)(=O)=O,-14.2%[59 µM],-12.6%,15.1%,/,3.5%
CN(C)CC1CC/C(=C\c2ccc(O)cc2)C1=O (centres undefined),/,89.1µM*,?,/,/
CCc1ccc(O)c(C(=O)c2cnc3cc(-c4ccc(C)cc4)nn3c2)c1,3.0%[59 µM],-12.7%,11.7%,/,-16.6%
CN(CCO)C1=NS(=O)(=O)c2cc([N+](=O)[O-])ccc21,79.4µM*,-0.7%,28.4%,/,-0.4%
O=C(NCCCc1ccccc1)C(=O)NCC1OCCN1S(=O)(=O)c1ccc(F)cc1 (centres undefined),21.2%,-5.5%,22.1%,/,-24.4%
CCOc1cc(N2CCOCC2)c(OCC)cc1NC(=O)C(NC(=O)c1c(F)cccc1F)C(C)C (centres undefined),/,-15.3%,22.2%,/,/
CC(=O)N1CCC(=NNc2ccc(S(N)(=O)=O)cc2[N+](=O)[O-])CC1,3.9%[59 µM],-12.3%,-14.8%,1.7%,-14.7%
CC(C)Oc1ccccc1/C=N/Nc1ccccc1[N+](=O)[O-],3.55µM*,14.1µM*,?,11.2µM*,5.62µM*
CC(C)(C)OC(=O)NCc1ccc(CNC(=O)c2nc[nH]c2C(=O)N2CCN(C(=O)OC(C)(C)C)CC2)cc1,14.1%[0.501 µM],?,31.0%,2.1%,4.7%
Cn1c(NN)nc2ccccc2c1=O,50.1µM*,-2.1%,40.5%,-3.5%,-23.0%
Cc1ccc(-c2nc(CS(=O)CC(=O)NCCCN3CCN(Cc4ccccc4)CC3)c(C)o2)cc1 (centres undefined),-10.3%[59 µM],-20.5%,17.0%,/,-11.5%
O=S(=O)(Nc1ccc(-n2cccc2)cc1)c1ccc(F)cc1,50.1µM*,-7.5%[11.4 µM],?,/,?
Cc1ccc(NC(=O)Nc2nnc(N(CC(C)C)CC(C)C)s2)cc1Cl,-33.3%[59 µM],-9.9%,29.6%,/,-1.1%
O=C(C1CCN(S(=O)(=O)c2ccccc2)CC1)N1CCN(Cc2ccc3c(c2)OCO3)CC1,87.8%,-18.2%,-1.9%,/,-1.1%
Cn1c(=O)c2cc(S(=O)(=O)NC(C(=O)N3CCCCCC3)c3ccccc3)ccc2n(C)c1=O (centres undefined),44.7µM*,-2.8%,77.3%,/,14.2%
CN(C)CCOC(=O)C1(c2ccccc2)CCCC1,-14.9%,-17.6%,14.9%,/,0.2%
O=C(NCCN1C(=O)S/C(=C\c2cccnc2)C1=O)c1cc(S(=O)(=O)N2CCOCC2)ccc1F,39.8µM*,?,39.8%,-4.4%,-5.9%
O=C(Cn1ncc2c1-c1ccccc1OC2)N1CCN(Cc2ccc3c(c2)OCO3)CC1,15.8µM*,-24.5%,12.2%,/,-2.2%
CCn1c(N)c(C(=O)NCc2ccco2)sc1=S,10µM*,?,?,-28.4%,?
